Data published in PubChem BioAssay (NCI).
This is part of a sample that, as a whole, favours compounds with a hit. Of some 79,000 tested, about 15% had one in any assay. Values without a mark were called inactive. Active and inactive are the calls of the source. No stated cut-off is given here; in the data, active means growth inhibition above about 70%; inactive means the rest.

Tests used:
[1] = NCI Yeast Anticancer Drug Screen. Data for the rad50 strain (AID 155);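 further: 0% = growth of vehicle-only cultures of the same strain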; conditions: S. cerevisiae rad50 strain growth inhibition; at 50.0 µM; stronger effect = higher value
Outline: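 Genetically altered yeast (DNA repair pathway); compound treatment; growth inhibition vs vehicle ctrl.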

[2] = NCI Yeast Anticancer Drug Screen. Data for the mec2-1 strain (AID 157); conditions: S. cerevisiae mec2-1 strain, at 50.0 µM, stronger effect = higher value
Outline: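 Mutant yeast (mec2-1) grown with compound; growth inhibition relative to vehicle control reported.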

[3] = NCI Yeast Anticancer Drug Screen. Data for the sgs1 mgt1 strain (AID 161);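 further: 0% = growth of cultures given vehicle only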; conditions: S. cerevisiae sgs1 mgt1 strain, at 50.0 µM, stronger effect = higher value
Outline: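 Growth of a repair-deficient yeast mutant was monitored after compound treatment and expressed as inhibition relative to vehicle-treated cultures.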

[4] = NCI Yeast Anticancer Drug Screen. Data for the cln2 rad14 strain (AID 165);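 further: 0% = growth equal to vehicle treated cultures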; conditions: S. cerevisiae cln2 rad14 strain, at 50.0 µM, stronger effect = higher value
Outline: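 Readout is yeast growth inhibition versus vehicle-treated controls, using a strain with cln2 and rad14 alterations exposed to compound.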

[5] = NCI Yeast Anticancer Drug Screen. Data for the bub3 strain (AID 167); conditions: S. cerevisiae bub3 mutant strain, at 50.0 µM, stronger effect = higher value
Outline: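 Yeast carrying a defined mutation is treated with each compound, and growth is compared with that of vehicle-exposed cells to give inhibition.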

[6] = NCI Yeast Anticancer Drug Screen. Data for the mlh1 rad18 strain (AID 175); conditions: S. cerevisiae mlh1 rad18 strain growth inhibition; at 50.0 µM; stronger effect = higher value
Outline: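 Genetically defined yeast (DNA repair-deficient) exposed to compounds; growth inhibition determined relative to vehicle.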

Compound: O=C(CCCC(=O)NNC(=O)Nc1cccc(Cl)c1)NNC(=O)Nc1cccc(Cl)c1
- growth inhibition [1]: -13.2%
- growth inhibition [2]: -2.2%
- growth inhibition [3]: -10.9%
- growth inhibition [4]: -12.9%
- growth inhibition [5]: -1.7%
- growth inhibition [6]: -10.6%

Compound: Cc1ccc(NC(=O)OC/C=C/c2ccccc2)cc1NC(=O)OC/C=C/c1ccccc1
- growth inhibition [1]: 17.9%
- growth inhibition [2]: 3.05%
- growth inhibition [3]: 9.05%
- growth inhibition [4]: 6.35%
- growth inhibition [5]: -8.35%
- growth inhibition [6]: 24.1%

Compound: C(=Nc1ccccc1-c1ccccc1N=Cc1ccccc1)c1ccccc1
- growth inhibition [1]: 7.6%
- growth inhibition [2]: 7.3%
- growth inhibition [3]: -1.25%
- growth inhibition [4]: 7.2%
- growth inhibition [5]: -7.75%
- growth inhibition [6]: -17.9%

Compound: COc1ccc(C2N(c3ccccc3)OC(=O)N2c2ccccc2)cc1 (stereo unspecified)
- growth inhibition [1]: 43.8%
- growth inhibition [2]: 7.2%
- growth inhibition [3]: 16.1%
- growth inhibition [4]: 9.1%
- growth inhibition [5]: 14.4%
- growth inhibition [6]: 20.8%

Compound: CCOC(=O)CNC(=O)CNC(=O)CNC(=O)CN
- growth inhibition [1]: 0.1%
- growth inhibition [2]: 2.5%
- growth inhibition [3]: 15.8%
- growth inhibition [4]: -20.4%
- growth inhibition [5]: -3.85%
- growth inhibition [6]: -16.6%

Compound: COc1ccc(C[n+]2ccccc2C#N)cc1OC
- growth inhibition [1]: 4.7%
- growth inhibition [2]: -13.8%
- growth inhibition [3]: -10.4%
- growth inhibition [4]: -15.8%
- growth inhibition [5]: 4.25%
- growth inhibition [6]: 3.2%

Compound: CN(C)CCC(C(N)=O)c1ccccc1 (stereo unspecified)
- growth inhibition [1]: 36.1%
- growth inhibition [2]: -1.7%
- growth inhibition [3]: -3.7%
- growth inhibition [4]: 38.9%
- growth inhibition [5]: -5.85%
- growth inhibition [6]: 18.1%

Compound: C/C=C\c1ccc(OCCOC(C)=O)c(OC)c1
- growth inhibition [1]: 12%
- growth inhibition [2]: -13.6%
- growth inhibition [3]: -3.4%
- growth inhibition [4]: -28.2%
- growth inhibition [5]: -9.95%
- growth inhibition [6]: -15.8%

Compound: CC(=O)NC(N)=O
- growth inhibition [1]: 3.9%
- growth inhibition [2]: 2.2%
- growth inhibition [3]: 28.4%
- growth inhibition [4]: -30.9%
- growth inhibition [5]: -1.9%
- growth inhibition [6]: 1.6%

Compound: Cc1ccc(NC(=O)c2ccccc2[N+](=O)[O-])cc1
- growth inhibition [1]: 12.5%
- growth inhibition [2]: 15.8%
- growth inhibition [3]: 0.1%
- growth inhibition [4]: 20.4%
- growth inhibition [5]: -2.1%
- growth inhibition [6]: -10.2%

Compound: O=C(c1ccccc1)C(c1ccccc1)N(CCO)CCO (stereo unspecified)
- growth inhibition [1]: -9.8%
- growth inhibition [2]: -17.4%
- growth inhibition [3]: -2.85%
- growth inhibition [4]: -13.4%
- growth inhibition [5]: 20.6%
- growth inhibition [6]: -17.3%

Compound: OC(CC1CCCCN1)c1cc2c(Cl)cc(Cl)cc2c2cc(C(F)(F)F)ccc12 (stereo unspecified)
- growth inhibition [1]: 68%
- growth inhibition [2]: 50.6%
- growth inhibition [3]: 42.5%
- growth inhibition [4]: 30.1%
- growth inhibition [5]: 98.8% (active)
- growth inhibition [6]: 52%

Compound: O=C(O)c1ccc([N+](=O)[O-])c(P(=O)(O)O)c1
- growth inhibition [1]: -5.95%
- growth inhibition [2]: -7%
- growth inhibition [3]: -12.2%
- growth inhibition [4]: -42.8%
- growth inhibition [5]: -29.6%
- growth inhibition [6]: -3.5%

Compound: COC(=O)[C@@]1(NC(=O)C(CC(=O)OC(C)(C)C)NC(=O)OC(C)(C)C)C[C@H]1C (stereo partly specified)
- growth inhibition [1]: -48.8%
- growth inhibition [2]: -28.6%
- growth inhibition [3]: -33.2%
- growth inhibition [4]: 6.15%
- growth inhibition [5]: -3.25%
- growth inhibition [6]: -14%

Compound: N#Cc1ccc(Cl)cc1C#N
- growth inhibition [1]: 13.4%
- growth inhibition [2]: -4.65%
- growth inhibition [3]: -2.2%
- growth inhibition [4]: 7.65%
- growth inhibition [5]: 14.1%
- growth inhibition [6]: -14.3%

Compound: Cc1c(Cl)cccc1NC(=O)OC/C=C/c1ccccc1
- growth inhibition [1]: 3.2%
- growth inhibition [2]: 33.2%
- growth inhibition [3]: 14.8%
- growth inhibition [4]: -9.35%
- growth inhibition [5]: 5.6%
- growth inhibition [6]: -10.9%

Compound: CCOC(=O)CC(NC(=O)CC(N)C(=O)O)C(=O)OCC (stereo unspecified)
- growth inhibition [1]: 7.15%
- growth inhibition [2]: 3%
- growth inhibition [3]: -2.7%
- growth inhibition [4]: -1.25%
- growth inhibition [5]: -0.3%
- growth inhibition [6]: -3.25%

Compound: COc1cc(/C=C2/Cc3ccccc3C2=O)ccc1O
- growth inhibition [1]: 47%
- growth inhibition [2]: 24.1%
- growth inhibition [3]: 20.4%
- growth inhibition [4]: 22.9%
- growth inhibition [5]: 26.7%
- growth inhibition [6]: 26.6%

Compound: CCN=C(C#N)NCC
- growth inhibition [1]: 19.2%
- growth inhibition [2]: -3.75%
- growth inhibition [3]: 20.9%
- growth inhibition [4]: 16.6%
- growth inhibition [5]: 25.2%
- growth inhibition [6]: 29.8%

Compound: Cc1cc(=O)n2nc(SCc3ccccc3)sc2n1
- growth inhibition [1]: 11.3%
- growth inhibition [2]: 8.2%
- growth inhibition [3]: 28.9%
- growth inhibition [4]: 1.9%
- growth inhibition [5]: 3.5%
- growth inhibition [6]: -8.95%

Compound: Cc1ccc(CC2CC(=O)c3ccccc3C2=O)cc1 (stereo unspecified)
- growth inhibition [1]: -7.6%
- growth inhibition [2]: 2.95%
- growth inhibition [3]: -4.55%
- growth inhibition [4]: -13.9%
- growth inhibition [5]: 3.65%
- growth inhibition [6]: -16.4%

Compound: COc1cccc(/C=C/S(=O)(=O)Cc2ccccc2)c1OC
- growth inhibition [1]: 9.7%
- growth inhibition [2]: 4.85%
- growth inhibition [3]: 4.85%
- growth inhibition [4]: 23.4%
- growth inhibition [5]: 7.4%
- growth inhibition [6]: 26.1%

Compound: COC(=O)c1ccc(OC(=O)Nc2cccc(C(C)=O)c2)cc1
- growth inhibition [1]: 14.2%
- growth inhibition [2]: 14.9%
- growth inhibition [3]: 10.6%
- growth inhibition [4]: -9.2%
- growth inhibition [5]: 12.7%
- growth inhibition [6]: 34.8%

Compound: CCCCC(CC)COC(=O)C(C)CCC (stereo unspecified)
- growth inhibition [1]: 4.65%
- growth inhibition [2]: -1.1%
- growth inhibition [3]: -2.4%
- growth inhibition [4]: -27.7%
- growth inhibition [5]: 17.9%
- growth inhibition [6]: 5%

Compound: O=c1ccn(C2OC(CF)C(O)C2O)c(=O)[nH]1 (stereo unspecified)
- growth inhibition [1]: 1.8%
- growth inhibition [2]: -2.85%
- growth inhibition [3]: -1.4%
- growth inhibition [4]: 9.05%
- growth inhibition [5]: 0.7%
- growth inhibition [6]: -9.9%

Compound: Cc1cccc(C(=O)c2ccccc2)c1C(=O)O
- growth inhibition [1]: 10.7%
- growth inhibition [2]: 2.45%
- growth inhibition [3]: 4.55%
- growth inhibition [4]: 2.45%
- growth inhibition [5]: -9.25%
- growth inhibition [6]: 2.15%

Compound: CCOC(=O)c1cnc2n(c1=O)[C@H]1CCCC[C@@H]1N2
- growth inhibition [1]: 59%
- growth inhibition [2]: 5.55%
- growth inhibition [3]: -9.05%
- growth inhibition [4]: 9.75%
- growth inhibition [5]: 8.7%
- growth inhibition [6]: 5.65%

Compound: CN(C)c1ccc(C2(c3ccc(N(C)C)cc3)NNC(=O)c3cc(N(C)C)ccc32)cc1
- growth inhibition [1]: 21.4%
- growth inhibition [2]: 5%
- growth inhibition [3]: 13.2%
- growth inhibition [4]: 16.8%
- growth inhibition [5]: -3.15%
- growth inhibition [6]: 1.8%

Compound: CCC(CO)(CO)CBr
- growth inhibition [1]: 3.75%
- growth inhibition [2]: -1.1%
- growth inhibition [3]: 0.6%
- growth inhibition [4]: -14.7%
- growth inhibition [5]: -4.9%
- growth inhibition [6]: 9.55%

Compound: C=C(Cl)C(C)(Cl)CCC(Cl)C(C)(C)Cl (stereo unspecified)
- growth inhibition [1]: 21.9%
- growth inhibition [2]: 16.4%
- growth inhibition [3]: 29.6%
- growth inhibition [4]: 42.5%
- growth inhibition [5]: 32.2%
- growth inhibition [6]: 25.3%

Compound: COc1cc2c(c(Cl)c1OC)CCN(C)CC2c1ccccc1 (stereo unspecified)
- growth inhibition [1]: -5.25%
- growth inhibition [2]: -15.3%
- growth inhibition [3]: -13.9%
- growth inhibition [4]: -9.5%
- growth inhibition [5]: -1.45%
- growth inhibition [6]: 1.85%

Compound: Nc1cccc2c1C(=O)c1cccc(N)c1C2=O
- growth inhibition [1]: 7.65%
- growth inhibition [2]: 16.4%
- growth inhibition [3]: 8.4%
- growth inhibition [4]: -7.35%
- growth inhibition [5]: 8.2%
- growth inhibition [6]: 21.9%

Compound: O=C(O)CC1CC(=O)OC1(c1ccccc1)c1ccccc1 (stereo unspecified)
- growth inhibition [1]: 18%
- growth inhibition [2]: 11.6%
- growth inhibition [3]: 20.9%
- growth inhibition [4]: 2.8%
- growth inhibition [5]: 8.15%
- growth inhibition [6]: 6.45%

Compound: O=C1NC(=S)SC1=C1CCCCC1
- growth inhibition [1]: 22.9%
- growth inhibition [2]: 42.5%
- growth inhibition [3]: 41.6%
- growth inhibition [4]: 34.5%
- growth inhibition [5]: 37.9%
- growth inhibition [6]: 28.2%

Compound: CNC(=O)NC1CCC(C)CC1 (stereo unspecified)
- growth inhibition [1]: 2%
- growth inhibition [2]: 2.6%
- growth inhibition [3]: 1.5%
- growth inhibition [4]: -14.3%
- growth inhibition [5]: -6.25%
- growth inhibition [6]: 7.85%

Compound: N/C(=N/O)c1cn(C2OC(CO)C(O)C2O)c2ncnc(NO)c12 (stereo unspecified)
- growth inhibition [1]: 9.65%
- growth inhibition [2]: -20.6%
- growth inhibition [3]: -0.2%
- growth inhibition [4]: -1.15%
- growth inhibition [5]: -16.1%
- growth inhibition [6]: 4.1%

Compound: Cc1cc2nc3ccc(O)cc3[n+](C)c2cc1N
- growth inhibition [1]: 57.7%
- growth inhibition [2]: 28.6%
- growth inhibition [3]: 31.6%
- growth inhibition [4]: 31.1%
- growth inhibition [5]: 15.9%
- growth inhibition [6]: 26.3%

Compound: O=C(Cc1ccccc1)NCO
- growth inhibition [1]: 2.95%
- growth inhibition [2]: 6.35%
- growth inhibition [3]: -9.6%
- growth inhibition [4]: -52.4%
- growth inhibition [5]: -3.5%
- growth inhibition [6]: 4.6%

Compound: Cc1cc(Br)ccc1Br
- growth inhibition [1]: 34.6%
- growth inhibition [2]: 19.3%
- growth inhibition [3]: -1.75%
- growth inhibition [4]: -36.4%
- growth inhibition [5]: -4.3%
- growth inhibition [6]: 8.6%

Compound: O=c1oc2cc(O)ccc2cc1-c1nc2ccccc2o1
- growth inhibition [1]: -2.1%
- growth inhibition [2]: -10.8%
- growth inhibition [3]: -31.2%
- growth inhibition [4]: 14.1%
- growth inhibition [5]: 2.75%
- growth inhibition [6]: -4.1%

Compound: Cn1c2ccccc2c(=S)c2c(O)cc3c(c21)C=CC(C)(C)O3
- growth inhibition [1]: 28.8%
- growth inhibition [2]: 6.3%
- growth inhibition [3]: -0.7%
- growth inhibition [4]: 22.9%
- growth inhibition [5]: 9.85%
- growth inhibition [6]: 21.6%
